A selection: hits, their analogues and other compounds. The true share with any hit is near 6.3%.
Fluor 339 460 – intrinsic fluorescence of library compounds, ex339/em460 – biochemical, MLSMR library, data from DPM-DC assay, artefact control, profiling panel; compound autofluorescence, ex339/em460 nm, NADH buffer; stronger effect = higher value; 1 = no-compound wells, NADH background; hit rate 5.5% among 65,000; fluorescence fold increase at 10 µM;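 active = at 10 µM, mean starting fluorescence two-fold or more over control wells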;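 note: signal is the first read of a kinetic run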
MK inhibit – S. pneumoniae mevalonate kinase inhibition; purified MK, PK/LDH-coupled NADH absorbance 340 nm; inhibition, % at 10 µM; hit rate 0.48% among 65,000; AID 555;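 active = ranked among the strongest by inhibition in the single 10 µM screen, a fixed top-ranked set picked for dose follow-up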
DPM-DC inhibit – blocks S. pneumoniae diphosphomevalonate decarboxylase; calls only at 10 µM; AID 556; purified DPM-DC, PK/LDH coupled NADH fluorescence; hit rate 0.49% among 65,000;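 active = the 320 compounds with the highest percent inhibition in the single-dose primary screen, excluding strongly autofluorescent ones, cut at about 32% in these data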;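 note: kinetic rate of NADH fluorescence loss reporting ADP formed by the decarboxylase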
Abs 340nm – compound absorbs light at 340 nm; compound absorbance at 340 nm, fold over control; AID 708; fold change at 10 µM; 65,000 tested, under 10 active;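 active = at 10 µM dose, initial 340 nm absorbance at least 2 fold that of control wells; inactive = change under 2 fold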;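 note: initial absorbance extrapolated from kinetic A340 decline of NADH oxidation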
PMK inhibit – inhibitors of Streptococcus pneumoniae phosphomevalonate kinase; inhibition, % at 10 µM; hit rate 0.49% among 65,000; purified PMK, PK/LDH-coupled NADH absorbance 340 nm;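 active = top-ranked compounds by inhibition in the single 10 µM screen, taking a fixed number of the strongest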;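 note: 0% = full reaction with DMSO carrier and 100% = background rate without enzyme reaction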
NADH coupling – inhibition of NAD/NADH coupling enzymes, library profiling; IC50, µM (doses to about 10 µM), inactives show at the highest dose inhibition; AID 774; coupled PK/LDH NADH assays, four targets; hit rate 0.02% among 65,000;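 active = single-dose screening hits from any of four coupled enzyme assays that gave an IC50 when retested across doses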;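 note: the DPM-DC format reads NADH fluorescence rather than 340 nm absorbance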
Starred values were filed as active, the others as inactive; i = inactive; / = not tested or not shown; + = active, no number.

SMILES | Fluor 339 460 | MK inhibit | DPM-DC inhibit | Abs 340nm | PMK inhibit | NADH coupling
COc1ccc2nc(C)cc(N3CCOCC3)c2c1 | 1 | 10 | i | 1 | 3 | 3%
CC(C)Cc1nc(C(N)=O)c2[nH]c(=O)n(-c3ccc(F)cc3)c2n1 | 2.2* | 0 | / | 1.1 | 8 | 4%
O=C(Oc1cc2oc(=O)c3c(c2cc1Cl)CCCC3)c1ccco1 | 2.5* | 10 | / | 1.1 | 11 | 4%
O=C(O)C1CCN(c2nc(-c3ccccc3)nc3c2oc2ccccc23)CC1 | 1.2 | 10 | i | 1.1 | 6 | 5%
O=C(O)c1ccc(COc2ccc3c4c(c(=O)oc3c2)CCC4)o1 | 3.5* | 11 | / | 1.1 | 13 | 12%
CCOC(=O)N1CCN(c2nc(-c3ccc(OC)cc3)no2)CC1 | 1.1 | 7 | i | 1 | 9 | 5%
COc1ccc(-c2nc3cccc(C)n3c2NCc2ccco2)cc1OC | 5.1* | 16 | / | 1 | 2 | 9%
CN(C)c1cc(NC(=O)CN2CCOCC2)c2ccccc2n1 | 1.8 | 4 | / | 1 | 0 | 3%
O=c1c(-c2ccc3c(c2)OCCO3)coc2c(CN3CCOCC3)c(O)ccc12 | 3.8* | 11 | / | 1.1 | 2 | 7%
CCCCn1c(NC(C)CC)nc2c1c(=O)[nH]c(=O)n2C (configuration not stated) | 1.1 | 0 | i | 1.1 | 13 | 4%
COCCn1cc(C(=O)NCc2cccs2)c2c3ccccc3n(C)c2c1=O | 3.5* | 11 | i | 1 | 15 | 15%
CCOc1ccc(S(=O)(=O)Nc2ccccc2C(=O)NCC2CCCO2)cc1 (configuration not stated) | 2.1* | 5 | / | 1 | 8 | 7%
CCOC(=O)N1C(=O)c2cc(OC)ccc2S1(=O)=O | 1.2 | 9 | i | 1 | 29* | 19µM*
COCCn1c(C)cc(C(=O)COc2nc3ccccc3nc2C)c1C | 1.1 | 9 | + | 1.1 | 13 | 18%
CCOc1cc(CNc2ccc3[nH]c(=O)[nH]c3c2)ccc1OCC(=O)NC(C)(C)C | 3.8* | 10 | / | 1.1 | 3 | 7%
Cc1ccc(S(=O)(=O)N2CCOCC2)cc1C(=O)N1CCOCC1 | 1 | 2 | i | 1 | 4 | 6%
c1ccc2c(NC3CCCC3)nnc(NC3CCCC3)c2c1 | 2.1* | 0 | i | 1 | 14 | 4%
CC(C)(C)OC(=O)NC(CCCCNC=O)C(=O)O (configuration not stated) | 1.1 | 9 | i | 1.1 | 7 | 5%
COCCCNC(=O)c1ccc2nc3ccccc3c(=O)n2c1 | 4.9* | 0 | / | 1.1 | 21 | 11%
CCCOc1ccc2c(C)c(CC(=O)OC)c(=O)oc2c1 | 3.7* | 9 | / | 1.1 | 6 | 8%
CC(=O)Nc1ccc(S(=O)(=O)c2c(N)n(CCN3CCOCC3)c3nc4ccccc4nc23)cc1 | 2.3* | 8 | / | 1.1 | 0 | 4%
CC(C)(CSc1nncn1N)NS(=O)(=O)c1ccc(Cl)cc1 | 1.1 | 5 | i | 1 | 6 | 2%
N#Cc1nc(Cc2cccc3ccccc23)oc1NCCN1CCCCC1 | 1.1 | 8 | i | 1 | 11 | 6%
CCS(=O)(=O)c1ccc(S(=O)(=O)CC)s1 | 1 | 6 | i | 1 | 0 | 1%
O=C(O)c1ccccc1C(=O)NCc1ccccc1 | 0.94 | 11 | i | 1.1 | 0 | 4%
SMILES | Fluor 339 460 | MK inhibit | DPM-DC inhibit | Abs 340nm | PMK inhibit | NADH coupling
CCc1c(C)c(C#N)c2nc3ccccc3n2c1Nc1c(C)n(C)n(-c2ccccc2)c1=O | 0.69 | 10 | + | 1 | 0 | 15%
O=C(c1cccc(S(=O)(=O)N2CCCC2)c1)c1nnc(-c2ccncc2)o1 | 1 | 9 | i | 0.99 | 15 | 8%
COc1ccc2c(c1)C(=O)N(c1ccccc1OC)C(=O)C2(C)C | 1.1 | 0 | i | 1 | 12 | 4%
C=C(Cl)COc1ccc2c(C)cc(=O)oc2c1 | 1.7 | 11 | i | 1 | 6 | 7%
CCN(CC)C(=O)COc1cccc2ccccc12 | 1.2 | 3 | i | 1 | 22 | 8%
CN(C1CCCCC1)S(=O)(=O)Cc1ccccc1 | 1.3 | 9 | i | 1 | 0 | 11%
c1c2c(cc3sc(N4CCCCC4)nc13)OCO2 | 1.1 | 6 | i | 1 | 18 | 8%
Nc1nc2sc3c(c2cc1C(=O)N1CCOCC1)CCCC3 | 2.2* | 28 | / | 1 | 1 | 15%
CCOC(=O)c1cnn2c(C)cc(-c3ccc(F)cc3)nc12 | 2.2* | 0 | / | 1.1 | 5 | 3%
COc1cccc(C2/C(=C(\O)c3ccc4c(c3)OCO4)C(=O)C(=O)N2CCN(C)C)c1OC (configuration not stated) | 1.1 | 0 | i | 1.1 | 0 | 0%
Cc1nn(-c2ccccc2)c2sc(C(=O)N3CCOCC3)cc12 | 1.1 | 3 | i | 1 | 7 | 1%
O=C(Cc1ccccc1)Nc1ccc(-c2nnc(-c3ccco3)o2)cc1 | 2.6* | 5 | i | 1 | 12 | 13%
CC(=O)Nc1ccc(C2NC(=O)c3ccccc3O2)cc1 (configuration not stated) | 1.2 | 2 | i | 1.1 | 5 | 2%
COc1ccccc1CN(Cc1cc2cc(C)cc(C)c2[nH]c1=O)Cc1nnnn1CC1CCCO1 (configuration not stated) | 1.3 | 0 | i | 1 | 26* | 9%
CC1(C)CC(=O)c2cnc(N3CCN(c4ccccc4)CC3)nc2C1 | 1.2 | 5 | i | 1 | 6 | 4%
Cc1cc2n(n1)C(c1cn(-c3ccccc3)nc1C)Nc1ccccc1-2 (configuration not stated) | 2.1* | 10 | i | 1 | 4 | 8%
N=c1c(C(=O)NC2CCCCC2)cc2c(=O)n3ccccc3nc2n1CCN1CCOCC1 | 3.9* | 0 | / | 1.1 | 6 | 3%
COc1ccccc1N1CC(O)=C(c2nc3ccccc3c(=O)[nH]2)C1=N | 2.5* | 22 | i | 1 | 7 | 7%
COc1ccc(C(c2nnnn2CC2CCCO2)N2CCN(c3ccccc3)CC2)cc1 (configuration not stated) | 1.3 | 66* | + | 1.1 | 77* | 79%
Cc1ccc(C(=O)C2COC(=O)C2)cc1 (configuration not stated) | 1 | 0 | i | 0.99 | 6 | 1%
CC(=O)c1cc2c(cc1NS(=O)(=O)c1ccc(C)cc1)OCCO2 | 1.1 | 11 | i | 1.1 | 13 | 12%
O=C(COC(=O)Cc1ccc(S(=O)(=O)N2CCOCC2)s1)NCc1ccccc1 | 1.1 | 49* | i | 0.99 | 13 | 21%
COc1cc2c(cc1NC(=O)CSCC(=O)O)oc1ccccc12 | 1.1 | 11 | i | 1.1 | 1 | 4%
COc1cccc(/C=N\n2c(C)nnc2C)c1OC | 1.1 | 5 | + | 1 | 0 | 16%

Compound activity as filed in PubChem BioAssay.
